Measured values taken from PubChem BioAssay (NCATS).
Inconclusive results are not listed. Calls of active or inactive are those of the source. The call rests on the fitted dose curve; in most records, active means well fitted cell-killing curve with a large enough effect; inconclusive means small, poorly fitted or top-dose-only effect, or effect the other way; inactive means flat fitted curve, though single readings scatter. Where a SMILES comes first, the peptide text is derived from it. [ ]: non-standard residue; d: D form. 2Abz = Nc1ccccc1C(=O)O

Experiments:
Experiment in all cases: Primary qHTS to identify gynecologic anti-cancer compounds using libraries of approved drugs and bioactive compounds (AID 1345084); further: nearly all actives have a fitted effect of over 55% in size
Settings in all cases: Gynecologic cancer cell panel viability, ATPlite luminescence, 48 h; series mostly up to 57.5 µM
JEG-3 = system: JEG-3
Procedure, shortened: (§1)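 Cell viability after 48 h drug treatment, ATPlite luminescence readout; five doses.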

OV90 = system: OV90
Procedure, shortened: as §1

PA-1 = system: PA-1
Procedure, shortened: as §1

SKOV3 = system: SKOV3
Procedure, shortened: as §1

Tov-21-G = system: Tov-21-G
Procedure, shortened: as §1

Tov112D = system: Tov112D
Procedure, shortened: as §1
On the % scale 0 is the no-effect control and ±100 the full control effect.

Cc1onc(-c2ccccc2)c1C(=O)N[C@@H]1C(=O)N2[C@@H]1SC(C)(C)[C@@H]2C(=O)O
inactive: Potency (JEG-3) | Potency (OV90) | Potency (PA-1) | Potency (SKOV3) | Potency (Tov-21-G) | Potency (Tov112D)

CC[C@H]1OC(=O)[C@H](C)[C@@H](OC2C[C@@](C)(OC)[C@@H](O)[C@H](C)O2)[C@H](C)[C@@H](OC2O[C@H](C)C[C@H](NC)[C@H]2O)[C@](C)(O)C[C@@H](C)CN(C)[C@H](C)[C@@H](O)[C@]1(C)O (some centres undefined)
inactive: Potency (JEG-3) | Potency (OV90) | Potency (PA-1) | Potency (SKOV3) | Potency (Tov-21-G) | Potency (Tov112D)

CC1(C)CCC2(C(=O)OC3OC(COC4OC(CO)C(O)C(O)C4O)C(O)C(O)C3O)CCC3(C)C(=CCC4C5(C)CCC(O)C(C)(C(=O)O)C5CCC43C)C2C1O (centres undefined)
inactive: activity change, negative = cytotoxicity (JEG-3) -2.36% [at 11.6 µM] | activity change, negative = cytotoxicity (OV90) 0.278% [at 11.6 µM] | activity change, negative = cytotoxicity (PA-1) -2.93% [at 11.6 µM] | activity change, negative = cytotoxicity (SKOV3) 21% [at 11.6 µM] | activity change, negative = cytotoxicity (Tov-21-G) 0.669% [at 11.6 µM] | activity change, negative = cytotoxicity (Tov112D) -1.2% [at 11.6 µM]

COc1cc(C[C@H]2COC(=O)[C@@H]2Cc2ccc(O)c(OC)c2)ccc1O
inactive: Potency (JEG-3) | Potency (OV90) | Potency (PA-1) | Potency (SKOV3) | Potency (Tov-21-G) | Potency (Tov112D)

CNC(=O)Nc1ccc(OC)c(NC(=O)NC(=O)c2cc(F)c(F)cc2Cl)c1
inactive: Potency (JEG-3) | Potency (OV90) | Potency (PA-1) | Potency (SKOV3) | Potency (Tov-21-G) | Potency (Tov112D)

COc1ccc(/C=C/C(=O)O[C@@H]2[C@@H](OC(C)=O)[C@@H](OC(C)=O)[C@H](O[C@H]3[C@@H]4C=CO[C@@H](O[C@@H]5O[C@H](CO)[C@@H](O)[C@H](O)[C@H]5O)[C@@H]4[C@@]4(CO)O[C@@H]34)O[C@H]2C)cc1O
inactive: Potency (JEG-3) | Potency (OV90) | Potency (PA-1) | Potency (SKOV3) | Potency (Tov-21-G) | Potency (Tov112D)

CCC(C)/C=C(C)/C=C/C1=CC2=C(Cl)C(=O)C(C)(OC(C)=O)C(=O)C2=CN1CCCC(=O)O (centres undefined)
inactive: Potency (JEG-3) | Potency (OV90) | Potency (PA-1) | Potency (SKOV3) | Potency (Tov-21-G) | Potency (Tov112D)

COC1CC(=O)C23C(=O)NC(CC(C)C)C2C(C)C(C)=CC3/C=C(\C)CCC1O (centres undefined)
inactive: Potency (JEG-3) | Potency (OV90) | Potency (PA-1) | Potency (SKOV3) | Potency (Tov-21-G) | Potency (Tov112D)

CO[C@H]1C=C2C(CC[C@H](O[C@@H]3O[C@H](CO)[C@@H](O)[C@@H](O)[C@H]3O)C2(C)C)[C@]2(C)CC[C@]3(C)C([C@H](C)C(O)C(C=C(C)C)O[C@@H]4O[C@H](CO)[C@@H](O)[C@@H](O)[C@H]4O)CC[C@@]3(C)C12 (some centres undefined)
inactive: activity change, negative = cytotoxicity (JEG-3) -6.82% [at 11.6 µM] | activity change, negative = cytotoxicity (OV90) 5.72% [at 11.6 µM] | activity change, negative = cytotoxicity (PA-1) -0.818% [at 11.6 µM] | activity change, negative = cytotoxicity (SKOV3) -12.6% [at 11.6 µM] | activity change, negative = cytotoxicity (Tov-21-G) 4% [at 11.6 µM] | activity change, negative = cytotoxicity (Tov112D) 2.11% [at 11.6 µM]

N#CCc1ccc(O)cc1O[C@@H]1O[C@H](CO)[C@@H](O)[C@H](O)[C@H]1O
inactive: Potency (JEG-3) | Potency (OV90) | Potency (PA-1) | Potency (SKOV3) | Potency (Tov-21-G) | Potency (Tov112D)

Cc1cc(O)c(C(C)C)cc1O[C@@H]1O[C@H](CO)[C@@H](O)[C@H](O)[C@H]1O
inactive: Potency (JEG-3) | Potency (OV90) | Potency (PA-1) | Potency (SKOV3) | Potency (Tov-21-G) | Potency (Tov112D)

CCNC(=O)[C@H]1O[C@H](n2cnc3c(NCC(c4ccccc4)c4ccccc4)nc(C(=O)NCCNC(=O)NC4CCN(c5ccccn5)CC4)nc32)[C@H](O)[C@@H]1O
inactive: Potency (JEG-3) | Potency (OV90) | Potency (PA-1) | Potency (SKOV3) | Potency (Tov-21-G) | Potency (Tov112D)

CC1CCC2C(C(=O)O)=CC3C(O)C(C)(C)CC123 (centres undefined)
inactive: Potency (JEG-3) | Potency (OV90) | Potency (PA-1) | Potency (SKOV3) | Potency (Tov-21-G) | Potency (Tov112D)

CCC[C@@H]1C[C@@H](C(=O)N[C@@H]([C@H]2O[C@H](SC)[C@H](O)[C@@H](O)[C@@H]2O)[C@@H](C)O)N(C)C1
inactive: Potency (JEG-3) | Potency (OV90) | Potency (PA-1) | Potency (SKOV3) | Potency (Tov-21-G) | Potency (Tov112D)

C[C@@H]1O[C@@H](O[C@H]2[C@H](OC(C#N)c3ccc(O)cc3)O[C@H](CO)[C@@H](O)[C@@H]2O)[C@H](O)[C@H](O)[C@H]1O (some centres undefined)
inactive: Potency (JEG-3) | Potency (OV90) | Potency (PA-1) | Potency (SKOV3) | Potency (Tov-21-G) | Potency (Tov112D)

COc1cc(/C=C/C(=O)OC[C@H]2O[C@H](O[C@]3(CO)O[C@H](CO)[C@@H](O)[C@@H]3O)[C@H](O)[C@@H](O)[C@@H]2O)cc(OC)c1O
inactive: Potency (JEG-3) | Potency (OV90) | Potency (PA-1) | Potency (SKOV3) | Potency (Tov-21-G) | Potency (Tov112D)

CC1=C2CC3OC3(C)CCC3OC3(C)CC2OC1=O (centres undefined)
inactive: Potency (JEG-3) | Potency (OV90) | Potency (PA-1) | Potency (SKOV3) | Potency (Tov-21-G) | Potency (Tov112D)

CC(C)(C)NCC(O)COc1cccc2c1CCCC2=O (centres undefined)
inactive: Potency (JEG-3) | Potency (OV90) | Potency (PA-1) | Potency (SKOV3) | Potency (Tov-21-G) | Potency (Tov112D)

CCC(C)C1NC(=O)C2CCCN2C(=O)C(C(C)C)NC(=O)c2ccccc2NC(=O)C(Cc2ccc(O)cc2)NC(=O)C(C)NC(=O)C(C(C)O)NC1=O (centres undefined) (cyclo([2Abz]VPITAY); configuration not given here)
inactive: Potency (JEG-3) | Potency (OV90) | Potency (PA-1) | Potency (SKOV3) | Potency (Tov-21-G) | Potency (Tov112D)
